Drawing on PubChem BioAssay (NCATS), this text covers activation and Potency for twelve compounds.

Where “and” joins values, the source holds several entries; their conditions need not be identical. Equal values may be shown once. Records with an inconclusive call do not appear. Unmarked numbers belong to inactive results. Calls of active or inactive are those of the source. Unless noted, calls come from the whole dose curve; as a rule, active = well fitted curve in the direction sought with a large enough effect; inconclusive = small, poorly fitted or top-dose-only effect, or another doubt; inactive = no such curve, though single readings can be large; an effect the other way counts as inactive or inconclusive.

In assay [1] the target is Cellular tumor antigen p53 (Homo sapiens) (UniProt P04637). As to the kind of experiment: Primary qHTS for small molecule compounds that upregulate eGFP-tagged delta133p53alpha (in N-terminal) cells. (AID 2060322).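 Note: cells pre-induced with doxycycline then dosed without doxycycline; 0% = DMSO vehicle and 100% = reference activator; nearly all actives have a fitted effect of over 75% in size.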 The following applies: NCI-H358 eGFP-delta133p53alpha fluorescence, 24 h; activation: hits give high values. A digest of the protocol: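 NCI-H358 cells pre-induced 24 h with 10 ng/ml doxycycline for eGFP-delta133p53alpha, plated dox-free and exposed 24 h at 37C to titrated compounds. Fixed, Hoechst-stained; gated GFP peak intensity by laser scanning cytometry, normalized to DMSO (0%) and 57.5 uM 5-azacytidine (100%).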
(Quantitative high-throughput screening tests each substance at several concentrations.)

For assay [2], the target named is Aldehyde dehydrogenase, mitochondrial (Homo sapiens) (UniProt P05091). As to the kind of experiment: qHTS for Inhibitors of the Aldehyde Dehydrogenase Family (ALDH2) Validation screens (AID 2061302; active = well fitted inhibition curve with a large enough effect; title and protocol of this record describe different tests;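 note: plate controls were DMSO vehicle for no effect and maximal DPI positive control response for full effect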). As to conditions: ALDH inhibition qHTS; series mostly up to 42.6 µM.
A short description of assay [3]: qHTS for Inhibitors of the Aldehyde Dehydrogenase Family (ALDH1A2, ALDH1A3, ALDH2, ALDH3A1) (AID 2061307). Note: % is set by controls: 0 for no effect and ±100 for the full control effect; nearly all actives have a fitted effect of over 50% in size. As to conditions: ALDH inhibition qHTS; series mostly up to 50.3 µM.
The target of assay [4] is Retinaldehyde dehydrogenase 3 (Homo sapiens) (UniProt P47895). Briefly: qHTS for Inhibitors of the Aldehyde Dehydrogenase Family (ALDH1A3) Confirmatory screens (AID 2061311). Note: potency is the fitted concentration of half-maximal effect; nearly all actives have a fitted effect of over 60% in size. As to conditions: ALDH inhibition qHTS; series mostly up to 46 µM.
The target of assay [5] is Aldehyde dehydrogenase 1A1 (Homo sapiens) (UniProt P00352). As to the kind of experiment: qHTS for Inhibitors of the Aldehyde Dehydrogenase Family (ALDH1A1) Confirmatory screens (AID 2061316). Note: potency is the fitted concentration of half-maximal effect; nearly all actives have a fitted effect of over 65% in size. As to conditions: ALDH inhibition qHTS; series mostly up to 47.3 µM.
The target in assay [6] is Retinaldehyde dehydrogenase 3 (Homo sapiens) (UniProt P47895). Briefly: qHTS for Inhibitors of the Aldehyde Dehydrogenase Family (ALDH1A3) Validation screen (AID 2061312). Note: nearly all actives have a fitted effect of over 45% in size. Note: potency is the fitted concentration of half-maximal effect. As to conditions: ALDH1A3 enzyme inhibition qHTS validation, fluorescence; series mostly up to 42.4 µM.

Sequence of Cellular tumor antigen p53 (Homo sapiens) (P04637 whole entry, looked up): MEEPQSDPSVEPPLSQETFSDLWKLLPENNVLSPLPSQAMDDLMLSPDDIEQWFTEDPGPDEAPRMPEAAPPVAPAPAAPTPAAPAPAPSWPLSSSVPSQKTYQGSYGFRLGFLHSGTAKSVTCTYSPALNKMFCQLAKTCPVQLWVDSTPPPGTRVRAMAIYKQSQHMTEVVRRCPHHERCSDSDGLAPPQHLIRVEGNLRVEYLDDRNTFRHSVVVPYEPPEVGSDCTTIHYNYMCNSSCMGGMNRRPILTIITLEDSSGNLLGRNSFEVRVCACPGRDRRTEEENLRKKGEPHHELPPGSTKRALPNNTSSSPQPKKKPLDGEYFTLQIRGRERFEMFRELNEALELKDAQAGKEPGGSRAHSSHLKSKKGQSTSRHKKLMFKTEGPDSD

Turning to `N#CC(C#N)=Cc1ccc(O)c(O)c1`, the activation in assay [1] was 23.2% and -8.42%. Also, the Potency result in assay [2] and in assay [3] was “inactive” each time. The Potency was 0.798 µM (active) in assay [4] and 20.1 µM (active) in assay [5].

As to `C[N+]1(C)CCc2cc3c(cc2[C@H]1[C@@H]1OC(=O)c2c1ccc1c2OCO1)OCO3`, the activation in assay [1] was -3.8%. Also, the Potency result in assay [2] and in assay [6] was “inactive” in each case.

Turning to `O=c1ccc2[nH]cc(C3=CCNCC3)c2[nH]1`, the activation in assay [1] was -8.35%. In addition, the Potency result in assay [2] and in assay [3] was “inactive” each time. Further, the Potency in assay [6] is 0.398 µM (active).

On to `CN[C@@H]1C[C@@H](c2ccc(Cl)c(Cl)c2)c2ccccc21`, for which, in assay [1], the activation is -33.4%. For the same compound, the Potency entry in assay [2] and in assay [6] was “inactive” each time.

As to `CC1(C(=O)O)C2CCC(O2)C1(C)C(=O)O` (stereo unspecified), in assay [1], the activation is -33.6%. In addition, the Potency result in assay [2] and in assay [6] was “inactive” throughout.

Turning to `NCCc1ccc(O)cc1`, the activation in assay [1] is 0.565% and 11.2%. For the same compound, the Potency entry in assay [2] and in assay [6] was “inactive” throughout.

With `C=CCN1C[C@@H](C)N([C@H](c2ccc(C(=O)N(CC)CC)cc2)c2cccc(OC)c2)C[C@@H]1C`, in assay [1], the activation was -25.3%. Also, the Potency result in assay [2] and in assay [6] was “inactive” throughout.

In the case of `C#CCN[C@H](C)Cc1ccccc1`, the activation in assay [1] is 4.01%. The Potency result in assay [2] was “inactive”.

With `Oc1ccc2c3c1O[C@H]1c4oc5ccccc5c4C[C@@]4(O)C(C2)N(CC2CC2)CCC314` (stereo partly specified), the activation in assay [1] was -83.6%. In addition, the Potency entry in assay [2] and in assay [6] was “inactive” each time.

Turning to `CC(C)(C)OC(=O)NC1[C@H]2CNC[C@@H]12` (stereo partly specified), the activation in assay [1] was -12.9%. Further, the Potency result in assay [2] is “inactive”.

For `CCCN1CCc2cccc3c2[C@H]1Cc1ccc(O)c(O)c1-3`, the activation in assay [1] was -13.3%. In assay [2], the Potency entry was “inactive”. The Potency in assay [4] is 22.5 µM (active).

For `O=C1CC[C@@]2(O)C3Cc4ccc(O)c5c4C2(CCN3CC2CC2)[C@H]1O5` (stereo partly specified), the activation in assay [1] is -10.4%. The Potency result in assay [2] is “inactive”.
